About 4,100 (1.2%) of roughly 330,000 compounds were called active. Cut-off read from the data, not from the text of the source: active = inhibition above about 50%; inactive = the rest. What follows is part of a selection rich in actives, with near analogues and random picks from the rest.

The target in this test is Sentrin-specific protease 8 (Homo sapiens) (UniProt Q96LD8). The test can be described thus: SENP8 protease inhibitors, primary screen, biochemical, luminescence (AID 2540). Conditions: purified SENP8, Z-RLRGG-aminoluciferin cleavage, at 10 µM, stronger effect = higher value.
Sequence of Sentrin-specific protease 8 (Homo sapiens) (Q96LD8 whole entry, looked up): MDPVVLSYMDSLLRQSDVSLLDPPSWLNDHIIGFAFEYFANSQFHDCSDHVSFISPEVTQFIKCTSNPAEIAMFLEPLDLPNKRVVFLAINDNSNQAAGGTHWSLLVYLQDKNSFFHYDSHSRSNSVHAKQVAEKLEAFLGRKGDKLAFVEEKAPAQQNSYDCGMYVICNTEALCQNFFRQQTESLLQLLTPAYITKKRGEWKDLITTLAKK
By inhibition is commonly meant the drop in the measured response relative to a control, in per cent. Turning to `COc1cccc(Nc2nc(N)c([N+](=O)[O-])c(NCc3ccco3)n2)c1`, the inhibition was -2.27% (inactive).

As to `Nc1[nH]c(=S)nc2nc(-c3ccccc3)c(-c3ccccc3)nc12`, the inhibition is -9.6% (inactive).

Turning to `O=C(COC(=O)c1ccccn1)NNC(=O)c1ccc([N+](=O)[O-])cc1`, the inhibition was -16.2% (inactive).

Consider `CC(CNc1ccc([N+](=O)[O-])c2cccnc12)Nc1c([N+](=O)[O-])cc(C(F)(F)F)cc1[N+](=O)[O-]` (stereo not drawn), for which the inhibition was -1.48% (inactive).

Consider `CCOc1ccc(NC(=O)C/C(C)=N/NC(=O)Cc2cccs2)cc1`, for which the inhibition was -7.21% (inactive).

For the compound `COc1ccc(N(CC(=O)N/N=C/c2cccc3c2OCCO3)S(=O)(=O)c2ccc(NC(C)=O)cc2)cc1`, the inhibition was -14.1% (inactive).

Regarding `CCOC(=O)C1CCN(S(=O)(=O)c2ccc3c(c2)N(C(C)=O)CCO3)CC1`, the inhibition is -1.03% (inactive).

As to `Cc1ccc(S(=O)(=O)NC(=O)c2cccc(C)c2)cc1`, the inhibition is -5.51% (inactive).

`C=CCn1c(C)cc(C2=NNC(=NCC)SC2)c1C`: the inhibition was 91.5% (active).

With `COCCN(CCOC)S(=O)(=O)NC[C@H]1O[C@@H](n2cnc3c(N)ncnc32)[C@H](O)[C@@H]1O`, the inhibition is 3.39% (inactive).

Turning to `COc1ccc(CNC(=O)COC(=O)c2c(C)nn(-c3ccccc3)c2C)cc1OC`, the inhibition is -2.1% (inactive).

Turning to `c1csc(-c2nc(-c3ccncc3)no2)c1`, the inhibition was 57.3% (active).

Turning to `COc1ccc(C(=O)Nc2ccc3nc(N4CCCCC4)cc(C)c3c2)cc1OC`, the inhibition was 1.68% (inactive).

Turning to `S=c1[nH]nc(-c2cc(-c3ccsc3)n[nH]2)n1-c1ccccc1`, the inhibition was 2.29% (inactive).

Consider `Cc1nc(-c2ccc([N+](=O)[O-])cc2)c(-c2ccccc2)o1`, for which the inhibition was -11% (inactive).

For the compound `c1ccc(Nc2nc(-c3ccncc3)cs2)nc1`, the inhibition was 80.4% (active).

On to `Cn1c(Cn2nnc3ccccc32)nnc1SCC(=O)c1ccccc1F`, for which the inhibition was 0% (inactive).

Turning to `Fc1ccc(COc2ccc(-c3nnco3)cc2)cc1`, the inhibition was 52.5% (active).

`O=C(/C=C/c1ccco1)NC(=S)Nc1ccccc1Br`: the inhibition is -6.97% (inactive).

Take `CC(C)Cn1c(SCC(=O)Nc2ccc(Cl)cc2F)nc(O)cc1=O`: the inhibition was 0.222% (inactive).

In the case of `COC(=O)CNC(c1ccccc1Cl)c1cc(Br)ccc1NC(=O)CCN1CCOCC1` (stereo not drawn), the inhibition is -4.92% (inactive).

Consider `CSc1sc(C(=O)NC(=O)NCc2cccnc2)c(C)c1-c1ccon1`, for which the inhibition was 4.14% (inactive).

For the compound `COc1ccc(/C=C2\SC(=O)N(CCC(=O)NC3CCS(=O)(=O)C3)C2=O)cc1` (stereo not drawn), the inhibition was 2.13% (inactive).

With `O=c1oc2cc(O)ccc2cc1-c1ccc(F)cc1`, the inhibition is 95.4% (active).

Consider `COc1ccccc1OCC(=O)O/N=C(\N)c1ccccn1`, for which the inhibition is -6.27% (inactive).

With `Cc1c(O)c(C)c2c(c1O)C(=O)C[C@@H](c1ccccc1)O2`, the inhibition is 6.05% (inactive).

Regarding `Cc1nn(CC(=O)Nc2ccc(C#N)cc2)c(C)c1[N+](=O)[O-]`, the inhibition was -9.74% (inactive).

For `Cc1nnc2n1N=C(c1ccccc1)CS2`, the inhibition was 1.54% (inactive).

`CC1(C)CC(N(Cc2ccccc2)C(=O)Cc2ccccc2)CCO1` (stereo not drawn): the inhibition is -3.89% (inactive).

In the case of `COc1ccc(NC(=O)C2CCCN(S(=O)(=O)c3cccc4cccnc34)C2)cc1` (stereo not drawn), the inhibition was 6% (inactive).

`Clc1ccc(COn2c(-c3ccc(Cl)cc3Cl)nc3ncccc32)cc1`: the inhibition is 1.77% (inactive).

Regarding `Cc1[nH]n(-c2ccccc2)c(=O)c1N=Nc1ccccc1C(=O)N1CCCCC1`, the inhibition is -1.4% (inactive).

Consider `O=[N+]([O-])c1c(NCCO)cc(Sc2nc3ccccc3s2)c2nonc12`, for which the inhibition is 85% (active).

In the case of `Cc1ccc(C)c(NC(=O)NNC(=O)c2ccc3ccccc3c2O)c1`, the inhibition was -2.4% (inactive).

On to `COc1cccc(C(=O)Nc2nc3ccc(S(C)(=O)=O)cc3s2)c1`, for which the inhibition is 82.5% (active).

Regarding `O=C(Nc1c2c(nn1-c1ccc(F)cc1)CS(=O)C2)C12CC3CC(CC(C3)C1)C2` (stereo not drawn), the inhibition was -3.44% (inactive).

As for `CCCCNC(=O)c1ccccc1NC(=O)c1ccccc1N(C)S(C)(=O)=O`, the inhibition is -5.03% (inactive).

As for `CN(CCO)c1ccc(/C=N/Nc2nncc3ccccc23)cc1`, the inhibition was 94.9% (active).

For `O=C(Nc1ccc(Cl)cn1)c1ccc2c(c1)OCCO2`, the inhibition was 75.8% (active).

With `CC(OC(=O)CNC(=O)c1cccc(F)c1)C(=O)NC1CCCCC1C` (stereo not drawn), the inhibition was -11.2% (inactive).

In the case of `O=C(/C=C/c1ccc2c(c1)OCO2)NCc1ccc(F)cc1`, the inhibition was -4.04% (inactive).

Take `COCC(C)n1c(C)cc(C(=O)COc2ccc(C)nc2[N+](=O)[O-])c1C` (stereo not drawn): the inhibition is 4.55% (inactive).

Turning to `O=C(Nc1nnc(C2CC2)s1)c1ccccn1`, the inhibition is 20.9% (inactive).

Consider `COc1ccc(Br)cc1CN(C)CC(=O)Nc1cc([N+](=O)[O-])ccc1OC`, for which the inhibition is -6.64% (inactive).

As for `CCCc1cc(C(=O)Nc2ccc(Cl)cn2)cs1`, the inhibition was 66.2% (active).

`O=C(Nc1cccc([N+](=O)[O-])c1)c1ccc2c(c1)OCO2`: the inhibition is 59.1% (active).

Turning to `Cc1cc(C)c(C#N)c(SCS(=O)c2ccc(C(C)(C)C)cc2)n1` (stereo not drawn), the inhibition is -4.22% (inactive).

Take `COCCOC(=O)c1sc(=S)n(CCOC)c1N`: the inhibition is -1.86% (inactive).

For `O=C(CSC(=S)N1CCOCC1)c1ccccc1`, the inhibition was 59.3% (active).

Take `COc1cc(C(=O)NCC2(c3ccccc3)CCCC2)ccc1OC(C)C`: the inhibition is 1.28% (inactive).

For the compound `COc1ccc(/C=C2\SC(=S)N(CC(=O)NNC(=O)c3ccncc3)C2=O)cc1`, the inhibition was -3.25% (inactive).

`Nc1ccc(N=Nc2ccccc2Cl)c(N)n1`: the inhibition is 72.7% (active).

`CCC(=O)Nc1ccc2nn(-c3ccc(F)cc3)nc2c1`: the inhibition was 63.6% (active).

With `O=C(O)c1ccc(N=NN2CCOCC2)cc1`, the inhibition is 1.65% (inactive).

`COc1ccc(Br)cc1C(=O)NC(=S)Nc1cc(-c2nc3ccccc3[nH]2)ccc1C`: the inhibition is 3.06% (inactive).

Consider `COc1ccc(-n2ncc3c(SCC(=O)NNC(C)=O)ncnc32)cc1`, for which the inhibition was 53.4% (active).

As for `O=C(OCc1ccccc1F)c1ccc2c(c1)OCCO2`, the inhibition was 80.2% (active).

For `CSc1ccc(/C=N\NC(=O)CC(=O)NC(C)C)cc1`, the inhibition was 5.31% (inactive).

For the compound `CCCCn1c(N)c(N(CC(C)C)C(=O)CN(C)S(=O)(=O)c2ccc(F)cc2)c(=O)[nH]c1=O`, the inhibition is 2.26% (inactive).

For the compound `CC1(c2ccc3ccccc3c2)NC(=O)NC1=O` (stereo not drawn), the inhibition was -0.811% (inactive).

For the compound `COc1ccc(OC)c(S(=O)(=O)NCCC(C)C)c1`, the inhibition was 0.429% (inactive).

In the case of `COC(=O)c1ccc(NCC(=O)N2CCCCCC2)cc1`, the inhibition is -5.06% (inactive).

As to `O=c1[nH]c(CCl)nc2cc(-c3ccc(Cl)cc3)sc12`, the inhibition was 90.6% (active).

Turning to `CCCCOc1ccc(-c2ncc(C(=O)OCC)c(N)n2)cc1`, the inhibition was -12.4% (inactive).

Regarding `O=C(NN1C(=O)C2C3C=CC(O3)C2C1=O)c1ccccc1` (stereo not drawn), the inhibition was -0.512% (inactive).

Regarding `CCOc1ccc(C(O)Cn2c(=N)n(CCN3CCCCC3)c3ccccc32)cc1` (stereo not drawn), the inhibition was 4.64% (inactive).

As for `CCCc1cc(C(=O)Nc2ccc(C(=O)OC)cc2)cs1`, the inhibition was -3.33% (inactive).

Regarding `CCCn1c(SCC(=O)c2ccc3c(c2)OCCO3)nnc1C(C)C`, the inhibition is 1.93% (inactive).

On to `Cc1ccc(NC(=O)c2sccc2C)cc1[N+](=O)[O-]`, for which the inhibition was 3.23% (inactive).

With `Cc1cccc(/C(N)=N/OC(=O)c2ccccc2Cl)c1`, the inhibition was 94.7% (active).

As to `O=c1[nH]n(-c2ccc([N+](=O)[O-])cc2)c(=O)c2ccccc12`, the inhibition is -5.71% (inactive).

With `Cc1csc(NC(=O)c2ccc(C)s2)n1`, the inhibition was -2.73% (inactive).

Take `C=CCN(C(=O)Nc1ccc2c(c1)nc(C)n2C)c1ccccc1`: the inhibition was 0.305% (inactive).

Regarding `CC(C)C(=O)Nc1ccc(C(=O)NNC(=O)c2cccs2)cc1`, the inhibition was -0.29% (inactive).

With `O=C(NCc1ccccc1Cl)C1CCCN1S(=O)(=O)c1ccc(F)cc1` (stereo not drawn), the inhibition was -7.31% (inactive).

For the compound `Cc1cccnc1CCNC(=O)C1CCC(=O)N(Cc2cccc(F)c2)C1` (stereo not drawn), the inhibition is -1.77% (inactive).

For the compound `Cn1nnnc1-c1cc(Cl)cc(Cl)c1`, the inhibition was 3.44% (inactive).

In the case of `COc1ccc(NS(=O)(=O)c2cc(C(=O)Nc3ccccc3C(=O)O)ccc2C)cc1`, the inhibition is -12.1% (inactive).

`Cc1ccc2sc(NNC(=O)c3ccc4c(c3)OCCO4)nc2c1C`: the inhibition was -5.8% (inactive).

As to `Cc1cccc(C(=O)Nc2nnc(S(=O)(=O)N3CCCCCC3)s2)c1`, the inhibition is 18.3% (inactive).

With `Clc1ccc(-c2csc(-c3ccncc3)n2)cc1`, the inhibition was -22.5% (inactive).

As for `Cc1nc(N2CCCCC2)sc1C=O`, the inhibition was 1.41% (inactive).

For the compound `Cc1ccsc1C1C(C#N)=C(N)OC2=C1C(=O)CC(C)C2` (stereo not drawn), the inhibition was -10.3% (inactive).

Consider `O=c1c2ccccc2ncn1/N=C/c1ccccc1`, for which the inhibition was 80.9% (active).

In the case of `CC1(C)Cc2ccccc2-c2nnc(-c3cccc(O)c3)n21`, the inhibition is -5.27% (inactive).

Take `O=c1c(-c2ccccc2)cnc2n1CCS2`: the inhibition is 6.64% (inactive).

On to `Fc1ccc(COc2cccc(-c3n[nH]c(=S)o3)c2)cc1`, for which the inhibition is 26.4% (inactive).

Turning to `CCCOc1ccc(C2=CSC3=NCCN23)cc1Cl`, the inhibition was -25.9% (inactive).

In the case of `COC(=O)C1=C(C(=O)OC)C2(OC1c1ccc(Br)cc1)C(=O)c1ccccc1C2=O` (stereo not drawn), the inhibition was -0.809% (inactive).

In the case of `c1ccc(-c2cc(-c3ccccc3)[nH]n2)cc1`, the inhibition was 58.4% (active).

On to `COc1cccc(NC(=O)CSc2nnc(C3CCCCC3)n2N)c1`, for which the inhibition was 6.19% (inactive).

For `O=[N+]([O-])c1ccc2c(c1)Nc1nc3ccccc3nc1N2`, the inhibition was -4.07% (inactive).

Regarding `O=C(Nc1nnc(C2COc3ccccc3O2)o1)c1ccc(F)cc1` (stereo not drawn), the inhibition is -17.2% (inactive).

In the case of `CCCCCc1ccc(-c2cn(Cc3ccc4ccccc4c3)nn2)cc1`, the inhibition is -9.63% (inactive).

Take `CC(=O)Nc1cccc(C(=O)OCC(=O)c2ccc3c(c2)OCO3)c1`: the inhibition is 67.1% (active).

Regarding `CCn1c2ccccc2c2cc(NC(=O)Nc3ccc([N+](=O)[O-])cc3C)ccc21`, the inhibition was -10.4% (inactive).

Regarding `C#Cc1ccc([C@@H]2C=C(C(=O)O)O[C@H](OCCCCO)C2)cc1`, the inhibition is -9.34% (inactive).

As for `CCN(CC)c1ccc(S(=O)(=O)N2CCCCC2)cc1NC(=O)C1=COCCO1`, the inhibition was -1.53% (inactive).

The values are drawn from PubChem BioAssay AID2540 (Sanford-Burnham Center for Chemical Genomics, 2010).
